The values that follow come from PubChem BioAssay (Tox21).

Unmarked numbers belong to inactive results. Inconclusive results are not listed. Activity calls are given as the source filed them. Unless noted, calls follow the shape of the dose curve; as a rule, active = well fitted curve in the direction sought with a large enough effect in the repeat runs; inconclusive = weak or mixed curves; inactive = no such curve, though single readings can be large; an effect the other way counts as inactive or inconclusive.

The nature of assay [1]: qHTS assay for small molecule agonists of the p53 signaling pathway (AID 651631; calls by dose curve; also: nearly all actives have a fitted effect of over 15% in size). The procedure, abridged:
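Fluorescence intensity from cleaved LiveBLAzer B/G substrate (2 h, room temperature) served as the signal. Beforehand, HCT-116 reporter cells bearing p53 response elements were treated 16 h at 37 °C with DMSO-dissolved compounds.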

A short description of assay [2]: qHTS assay for small molecules that induce genotoxicity in human embryonic kidney cells expressing luciferase-tagged ATAD5 (AID 651632). Also: nearly all actives have a fitted effect of over 15% in size. An outline of the steps:
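Test compounds were delivered by pin tool onto HEK293T reporter cells (2,000/well) expressing ATAD5 fused to luciferase. After 16 hr at 37C, 5% CO2, Amplite was added for 30 min at room temperature and luminescence was measured.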
On the technique in general: qHTS replaces the single test concentration by a dilution series.

Assay [3] is described as follows: qHTS assay for small molecule agonists of the p53 signaling pathway - cell viability (AID 651633; calls by dose curve;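 also: p53RE-bla HCT reporter cells with a stable beta-lactamase p53 reporter; series mostly up to about 83 µM; nearly all actives have a fitted effect of over 30% in size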). An outline of the steps: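 Viability counter-read: CellTiter-Glo luminescence (30 min, room temperature) in the same p53RE-bla plates. These plates had been exposed to compounds for 16 h at 37 C.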
The nature of assay [4]: qHTS assay for small molecules that induce genotoxicity in human embryonic kidney cells expressing luciferase-tagged ATAD5 - cell viability (AID 651634; calls by dose curve; also: nearly all actives have a fitted effect of over 25% in size). The procedure, abridged: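 Quantitative high-throughput format. HEK293T cells expressing ATAD5 fused to luciferase were plated at 2,000 cells/well and treated 15.5 hr with compound versus DMSO. Viability was determined by fluorescent live-cell protease substrate, 30 min at 37C.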

Assay [5] is described as follows: qHTS assay for small molecule disruptors of the mitochondrial membrane potential - cell viability (AID 720634; calls by dose curve;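 also: human HepG2 liver cancer cells; series mostly up to about 83 µM; nearly all actives have a fitted effect of over 20% in size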). The procedure, abridged:
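Same-well counter-screen: following the MMP dye addition, CellTiter-Glo was added to 1 hr compound-treated HepG2 cells and luminescence read after 30 min at room temperature.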

Assay [6] can be described thus: qHTS assay to test for compound auto fluorescence at 590 nm (red) in HepG2 cells (AID 720674). An outline of the steps:
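1 hr compound incubation on HepG2 cells, 37 C, 5% CO2; plate read ex 540 nm / em 590 nm; intensities reported as Rose Bengal sodium equivalents.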

A short description of assay [7]: qHTS assay to test for compound auto fluorescence at 535 nm (green) in HepG2 cells (AID 720675).
Assay [8] is described as follows: qHTS assay to test for compound auto fluorescence at 460 nm (blue) in HEK293 cells (AID 720678). An outline of the steps: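 HEK293 cells (2,000 per well, medium with 10% dialyzed FBS) attached for 4-5 hr at 37C, then received compound and stood overnight at 37C, 5% CO2. Blue fluorescence was read at Ex/Em 405/460 nm and expressed relative to triamterene.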
Assay [9] is described as follows: qHTS assay to test for compound auto fluorescence at 590 nm (red) in HEK293 cells (AID 720679). An outline of the steps: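 HEK293 cells (2,000/well, medium with 10% dialyzed FBS) attached for 4-5 hr at 37C, received 23 nL compound and were incubated overnight at 37C, 5% CO2. Red fluorescence was then read at 540/590nm Ex/Em, referenced to Rose Bengal sodium.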
Assay [10] in a line: qHTS assay to test for compound auto fluorescence at 460 nm (blue) in HEK293 cell free culture (AID 720681). The procedure, abridged: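 Blue fluorescence (Ex 405/Em 460 nm, triamterene-equivalent) was read immediately after pin transfer of compound or DMSO into medium (DMEM, 10% FBS) without cells.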
Assay [11] can be described thus: qHTS assay to test for compound auto fluorescence at 535 nm (green) in HEK293 cell free culture (AID 720682). An outline of the steps: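 Intrinsic compound fluorescence is measured in culture medium containing 10% FBS, with excitation at 485 nm and detection at 535 nm, referenced to fluorescein.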
The nature of assay [12]: qHTS assay to test for compound auto fluorescence at 590 nm (red) in HEK293 cell free culture (AID 720683). An outline of the steps:
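Red-channel autofluorescence of compounds in culture medium (DMEM, 10% FBS), no cells, measured at 540/590 nm. Rose Bengal sodium is the reference fluorophore for equivalence.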

A short description of assay [13]: qHTS assay to test for compound auto fluorescence at 590 nm (red) in HepG2 cell free culture (AID 720684). The procedure, abridged: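 Cell-free; medium MEM + 10% FBS; compound or DMSO added by pintool; read Ex 540/Em 590 nm; Rose Bengal sodium as red reference fluorophore.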
Assay [14] can be described thus: qHTS assay to test for compound auto fluorescence at 460 nm (blue) in HepG2 cell free culture (AID 720685). An outline of the steps: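 Cell-free plates of MEM plus 10% FBS received 23 nL compound or DMSO vehicle; blue-channel (405/460 nm) intensity scored against triamterene as reference fluorophore.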
A short description of assay [15]: qHTS assay to test for compound auto fluorescence at 535 nm (green) in HepG2 cell free culture (AID 720686).
Assay [16] is described as follows: qHTS assay to test for compound auto fluorescence at 460 nm (blue) in HepG2 cells (AID 720687). An outline of the steps:
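Blue-channel autofluorescence (Ex/Em 405/460 nm, triamterene-equivalent) was measured after 1 hr compound exposure at 37 C, 5% CO2. Cells were HepG2, plated overnight at 37 C in MEM plus 10% FBS.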

Assay [17] concerns the target Glucocorticoid receptor (Homo sapiens) (UniProt P04150). Kind of assay: qHTS assay to identify small molecule agonists of the glucocorticoid receptor (GR) signaling pathway (AID 720691; active = well fitted activation curve with a large enough effect in the signal ratio in the repeat runs, not every such curve was filed as active; the % refers to the signal ratio). An outline of the steps: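 A HeLa cervical cancer line expressing GR and a glucocorticoid response element-driven beta-lactamase gene is treated with compounds for 18 h; LiveBLAzer B/G FRET substrate is then applied and fluorescence read.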

Assay [18] has the same target. Kind of assay: qHTS assay to identify small molecule antagonists of the glucocorticoid receptor (GR) signaling pathway (AID 720692; active = well fitted inhibition curve with a large enough effect in the signal ratio in the repeat runs, not every such curve was filed as active; the % refers to the signal ratio). An outline of the steps: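 GRE-bla HeLa line, dex-stimulated (5 nM final). Compound exposure 18 h, 37 C. Beta-lactamase FRET read after 2 h RT substrate.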
Assay [19] in a line: qHTS assay to test for compound auto fluorescence at 535 nm (green) in HEK293 cells (AID 720680).
Assay [20] is described as follows: qHTS assay for small molecule disruptors of the mitochondrial membrane potential (AID 720635). Also: potency is read from the fitted curve at half-maximal effect. An outline of the steps:
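Mitochondrial membrane potential tracked with Mito-MPS dye, red aggregates (ex 540/em 590 nm) against green monomers (ex 490/em 535 nm). Compound treatment 1 hr at 37C, dye 30 min in HepG2.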

Chain of Glucocorticoid receptor (Homo sapiens) (P04150 whole entry, looked up): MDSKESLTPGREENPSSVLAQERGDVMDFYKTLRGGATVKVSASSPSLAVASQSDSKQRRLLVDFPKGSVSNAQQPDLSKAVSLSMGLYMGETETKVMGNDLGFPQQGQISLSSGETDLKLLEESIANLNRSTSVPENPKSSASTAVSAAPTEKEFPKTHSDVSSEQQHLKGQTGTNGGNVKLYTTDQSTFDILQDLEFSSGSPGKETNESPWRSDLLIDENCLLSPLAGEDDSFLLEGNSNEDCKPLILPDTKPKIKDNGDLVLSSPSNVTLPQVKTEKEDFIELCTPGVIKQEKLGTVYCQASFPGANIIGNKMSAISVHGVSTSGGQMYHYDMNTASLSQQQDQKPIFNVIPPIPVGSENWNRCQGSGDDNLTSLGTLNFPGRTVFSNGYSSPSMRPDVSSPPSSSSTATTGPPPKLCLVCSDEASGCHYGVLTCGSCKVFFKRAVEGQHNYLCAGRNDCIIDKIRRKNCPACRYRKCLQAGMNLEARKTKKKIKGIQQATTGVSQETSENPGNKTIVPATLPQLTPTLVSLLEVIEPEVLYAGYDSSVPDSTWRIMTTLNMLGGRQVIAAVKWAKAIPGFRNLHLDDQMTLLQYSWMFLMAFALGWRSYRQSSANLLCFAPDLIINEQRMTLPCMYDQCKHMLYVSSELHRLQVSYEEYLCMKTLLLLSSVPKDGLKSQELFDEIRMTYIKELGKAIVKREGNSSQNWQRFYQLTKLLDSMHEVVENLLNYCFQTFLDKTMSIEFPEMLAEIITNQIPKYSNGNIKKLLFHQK

`C[C@H]1NCc2cc(-c3ccc4c(=O)c(C(=O)O)cn(C5CC5)c4c3OC(F)F)ccc21`: the Potency entry in [1], in assay [2], in [3], in assay [4], in assay [5] and in assay [6] was “inactive” each time. The Potency entry in assay [7], in assay [8], in assay [9], in assay [10], in assay [11] and in assay [12] was “inactive” throughout. The Potency entry in assay [13], in assay [14], in assay [15], in assay [16], in assay [17] and in [18] was “inactive” in each case.

As for `O=[N+]([O-])c1cccc(C(F)(F)F)c1`, the Potency entry in [1], in assay [2], in assay [3], in assay [4], in assay [5] and in assay [6] was “inactive” each time. The Potency result in assay [7], in assay [8], in assay [9], in [19], in assay [10] and in [11] was “inactive” throughout. The Potency result in assay [12], in [13], in assay [14], in assay [15], in [16] and in [17] was “inactive” throughout. The Potency entry in assay [18] is “inactive”.

As for `CC(C)(C)NSc1nc2ccccc2s1`, the Potency entry in assay [1], in [2], in [3], in [4], in assay [5] and in assay [6] was “inactive” throughout. The Potency result in assay [7], in assay [8], in [9], in [19], in [10] and in assay [11] was “inactive” throughout. For the same compound, the Potency entry in assay [12], in assay [13], in [14], in [15], in assay [16] and in [17] was “inactive” in each case. Besides, the Potency in [20] is 24.8 µM (active).

For `O=[N+]([O-])c1ccc(F)c(Cl)c1`, the Potency result in assay [1], in [2], in assay [3], in assay [4], in assay [5] and in [6] was “inactive” each time. Also, the Potency result in assay [7], in assay [8], in [9], in assay [19], in assay [10] and in assay [11] was “inactive” each time. In addition, the Potency result in [12], in assay [13], in assay [14], in assay [15], in assay [16] and in [17] was “inactive” in each case. For the same compound, in assay [18], the Potency entry was “inactive”.

With `CCCCCCCC`, the Potency result in assay [1], in assay [2], in assay [3], in assay [4], in [20] and in assay [6] was “inactive” in each case. Also, the Potency result in assay [7], in assay [8], in assay [9], in assay [19], in [10] and in assay [11] was “inactive” throughout. The Potency result in [12], in assay [13], in [14], in [15], in [16] and in [17] was “inactive” in each case. The Potency entry in assay [18] is “inactive”.

In the case of `C1CCC(SSC2CCCCC2)CC1`, the Potency result in [1], in assay [2], in assay [3], in [4], in [6] and in assay [7] was “inactive” throughout. Further, the Potency result in assay [9], in assay [19], in assay [10], in assay [11], in assay [12] and in assay [13] was “inactive” each time. Further, the Potency entry in assay [14], in assay [15], in assay [16], in assay [17] and in assay [18] was “inactive” each time.
